Compound activity as filed in PubChem BioAssay.
Most compounds without a hit are left out; they make up all but 11% or so of the library.
CBFb RUNX1 block = CBF-beta/RUNX1 interaction disruption | AID 1477 | Q01196+Q13951 | 230,000 tested, under 10 active | AlphaScreen CBFb-His/RUNX1-biotin binding, biochemical | Potency, µM (series often up to 59.8 µM), inactives show at the highest dose activity, negative = inhibition, actives largely listed as inhibitors; also: % of control where 0% means no effect
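Room-temperature protein-protein interaction test with 30 nM each of His-tagged CBF-beta and biotinylated RUNX1, 15 min with compound, then 90 min with nickel plus streptavidin beads. Signal read in AlphaScreen mode.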
HTT aggregate = mutant huntingtin aggregation inhibition. AID 1688. Potency, µM (series often up to 46.1 µM), for inactives: top-dose activity change, negative = inhibition, most hits filed as inhibitors. PC12 HttQ103-GFP aggregates, Acumen cytometry, 40 h. actives 1.1% (n = 220,000); also: potency is read from the fitted curve at half-maximal effect; % is scaled to controls: 0 for no effect and ±100 for the full control effect; nearly all actives have a fitted effect of over 60% in size
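Multiplexed with ATP-based cell death, this channel scores GFP aggregates in PC12 cells expressing inducible HTTex1-Q103-GFP. Induction used 100 nM tebufenozide; compounds were tested in concentration series.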
HTT ATP protect = Huntington cell model cytoprotection by ATP luminescence | AID 1471 | Potency, µM (series often up to 56.4 µM), for the others: cytoprotection (ATP increase), hits mostly activators | PC12 HTT-Q103 induced, cytoprotection, ATP luminescence, 40 h | actives 0.14% (n = 230,000); also: potency is read from the fitted curve at half-maximal effect; % of control where 0% means no effect; nearly all actives have a fitted effect of over 45% in size
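ATP quantification (ATPlite) reports survival of PC12 cells in which tebufenozide, 100 nM final, switches on Htt exon 1 with 103 glutamines linked to GFP; compounds are titrated.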
ALDH1A1 inh-1 = blocks purified human ALDH1A1 activity. P00352. Purified ALDH1A1, NADH fluorescence, propionaldehyde substrate. Potency, µM (series often up to 75.3 µM), inactives show at the highest dose activity, negative = inhibition, actives largely listed as inhibitors. actives 7.3% (n = 220,000). AID 1030; active = well fitted inhibition curve with a large enough effect, not every such curve was filed as active; inconclusive = small, poorly fitted or top-dose-only effect, or another doubt; inactive = no such curve, though single readings can be large or run the other way;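 also: potency is read from the fitted curve at half-maximal effect; plate controls were no enzyme wells and a reference inhibitor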
HPGD block = blocks human HPGD enzyme activity; Potency, µM, inactives show at the top dose activity change, negative = inhibition, usual class: inhibitors; actives 4.3% (n = 150,000); P15428; purified HPGD, NADH fluorescence kinetic, PGE2 substrate; AID 894; active = well fitted inhibition curve with a large enough effect, not every such curve was filed as active; inconclusive = small, poorly fitted or top-dose-only effect, or another doubt; inactive = no such curve, though single readings can be large or run the other way; also: potency is read from the fitted curve at half-maximal effect; % is scaled to controls: 0 for no effect and ±100 for the full control effect
Target sequence (P15428 whole entry, looked up): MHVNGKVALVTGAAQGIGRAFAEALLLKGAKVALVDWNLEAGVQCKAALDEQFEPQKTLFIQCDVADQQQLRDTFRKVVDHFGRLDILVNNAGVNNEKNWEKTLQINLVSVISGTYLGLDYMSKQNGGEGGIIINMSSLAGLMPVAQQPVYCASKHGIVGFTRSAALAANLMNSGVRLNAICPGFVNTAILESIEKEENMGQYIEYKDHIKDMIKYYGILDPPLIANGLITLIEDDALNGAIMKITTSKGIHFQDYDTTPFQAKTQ
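NADH formation kinetics: reaction with 30 uM PGE2 and 1 mM NAD+ (final), 20 nM enzyme, Tris-HCl pH 8 with Tween 20, after 15 min compound preincubation at room temperature. Fluorescence change, last versus first of five reads.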
PNC inhibitor = blocks assembly of the perinucleolar compartment; activity change (PNC), negative = inhibition, % at 10 µM; PC3M PTB-GFP, PNC prevalence imaging, 16 h; active compounds read low; actives 3.1% (n = 140,000); AID 2417;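 active = readout at or below -70, meaning at least 70% loss of cells showing the perinucleolar compartment, a nuclear body marking cancer cells; inconclusive = readout between -30 and a set limit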;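 also: plate controls were DMSO wells for no effect and camptothecin positive control wells for full effect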
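Read-out is percentage of cells bearing a perinucleolar compartment, from automated 20x imaging of fixed, Hoechst-stained PC3M PTB-GFP cells. Cells were seeded 4 h, then exposed 16 h to compound (23 nl of library stock) in duplicate plates.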
HPGD inh cf = human HPGD enzyme inhibition, confirmation; Potency, µM (series often up to 57.1 µM), for inactives: top-dose activity change, negative = inhibition, actives largely listed as inhibitors; AID 2429; recombinant HPGD, NADH fluorescence, PGE2 substrate; shares compounds with HPGD block; actives 90% (n = 90); calls by dose curve
ALDH1A1 inh-2 = Inhibits human ALDH1A1, confirmation and counter-screen. actives 90% (n = 90). shares compounds with ALDH1A1 inh-1. purified ALDH1A1, NADH fluorescence, propionaldehyde/NAD+. Potency, µM (doses to about 57.1 µM), for the others: at the highest dose activity change, negative = inhibition, usual class: inhibitors. AID 493210; calls by dose curve
Numbers without * were called inactive; u = inconclusive; x = no result given; [ ] = remark or other dose. Unless noted, calls follow the shape of the dose curve; as a rule, active = well fitted curve in the direction sought with a large enough effect; inconclusive = small, poorly fitted or top-dose-only effect, or another doubt; inactive = no such curve, though single readings can be large; an effect the other way counts as inactive or inconclusive.

SMILES | CBFb RUNX1 block | HTT aggregate | HTT ATP protect | ALDH1A1 inh-1 | HPGD block | PNC inhibitor | others
O=C(Cc1ccccc1)N1CCN(CC2CC3C=CC2C3)CC1 (configuration not stated) | -3% | -10% | 5%[10 µM] | -15% | -6% | -9
CCCCNC(=O)Oc1c(Br)cc2sc(=O)oc2c1Br | u | -9%[9.22 µM] | 16%[10 µM] | x | x | x
O=P1(Nc2ccc(F)cc2)COc2ccccc2OC1 | 0% | -1% | -3% | -4% | 1.1µM* | 16 | HPGD inh cf=1µM*
O=C(c1sc2ccccc2c1Cl)N1CCC2(CC1)OCCO2 | 14% | -20% | -11%[10 µM] | 10µM* | 14µM* | 5
Nc1c(C(=O)NCC2CCCO2)c2nc3ccccc3nc2n1Cc1ccco1 (configuration not stated) | 7% | -18%[9.22 µM] | -22%[10 µM] | x | x | x
CCC(C=C[C@@H]1OC(=O)C=C[C@H]1C)=C[C@H](C)CC=CC(C)=C[C@@H](C)C(=O)[C@@H](C)[C@H](O)[C@@H](C)CC(C)=CC(=O)O | u | x | -264%[1.9 µM] | 0.22µM* | 0% | x | ALDH1A1 inh-2=1.1µM*
Cc1ccc(N2C(=O)/C(=C/c3ccc(CN(CCC#N)S(C)(=O)=O)o3)C(=O)NC2=S)cc1C | -28% | 4% | -18% | 20µM* | 14µM* | 33
CC(C)N1CCN(Cc2cccc([N+](=O)[O-])c2)CC1 | 2% | 0% | -4% | 3.5µM* | x | x
O=C(O)C(C(=O)O)P(=S)(S)c1ccccc1 (configuration not stated) | x | x | 16%[10 µM] | 8%[13.5 µM] | -1% | x
CC1O[C@@H](O[C@@H]2C(O)C[C@H](O[C@@H]3C(O)C[C@@H](OC4CC[C@@]5(C)C6CC[C@]7(C)C(C8=CC(=O)OC8)CC[C@@]7(O)C6CC[C@@H]5C4)OC3C)OC2C)CC(O)[C@H]1O (some centres not stated) | 8% | x | x | -7% | -12% | x
O=c1cccc2n1C[C@@H]1C[C@H]2CN2CCCC[C@H]12 | x | x | -64% | x | x | x
O=c1c2ccccc2nc(-c2ccco2)n1-c1ccccc1 | -2% | -12% | 1%[10 µM] | -6% | -29% | 124
O=C1NC(=S)N(C2CC2)C(=O)/C1=C/c1ccc2c(c1)CCN2CCCCl | u | 0% | 1%[10 µM] | 0.89µM* | 11µM* | 56
[O-][Cl+]O | -1%[21.7 µM] | x | 3% | 3% | -9% | x
CC(C)N(C(=O)CCl)c1ccccc1 | x | x | x | 0.028µM* | -6% | x | ALDH1A1 inh-2=0.05µM*
O=C(c1ccc2c(c1)ncn2C1CCCCC1)N1CCC2(CC1)OCCO2 | 1% | -7% | -47%[10 µM] | -2% | 7.9µM* | 56
COP(N)(=O)SC (configuration not stated) | x | x | x | 1% | -2% | x
CCN1C(=O)/C(=C/c2ccc3c(c2)CCN3CCCCl)C(=O)NC1=S | 17% | -23% | 1%[10 µM] | 0.2µM* | 7.9µM* | -99*
COc1ccc2c(c1)CCC1[C@@H]2CCC2(C)[C@@H](NCCCCCCN3C(=O)C=CC3=O)CC[C@@H]12 (some centres not stated) | 2%[21.7 µM] | x | -4% | 0.11µM* | -5% | x | ALDH1A1 inh-2=0.5µM*
C[C@@]12CC[C@H]3[C@@H](CC=C4C[C@H](OS(=O)(=O)O)CC[C@]43C)[C@H]1CCC2=O | x | x | 12%[1.9 µM] | x | x | x
O=c1oc(Cl)c(Cl)c2ccccc12 | 3% | x | -24% | 0.56µM* | -12% | x | ALDH1A1 inh-2=0.25µM*
Cc1ccc(-n2sc3ccccc3c2=O)cc1 | -3% | 6% | u | 10µM* | 0.63µM* | u | HPGD inh cf=0.56µM*
